Where “and” joins values, the source holds several entries; their conditions need not be identical. Equal entries are not always repeated. Compounds without any hit were thinned out: in the full panel of roughly 83,000, 20% have a hit.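 In brief: 96-well plates, 48 h treatment, single concentration, percent growth endpoint.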 Calls of active or inactive are those of the source. How the source made its calls: active means growth percent below 10; inactive means the rest.
What follows are compounds tested on MDA-MB-468 breast (assay: NCI-60 one-dose screen, 48 h (100 = growth as untreated, 0 = no growth, -100 = all killed)). Conditions: 10 µM unless noted.

Q: How did the growth turn out when `CN(C)c1ccc(/C=C(\C#N)c2cc3ccccc3n2C)cc1` was run?
A: 31.8% (inactive)

Q: For `Cc1ccc(C=C2C(Cl)=C(Cl)C(Cl)=C2Cl)cc1`, which growth is on record?
A: -59.4% (active)

Q: `Clc1ccc(-c2cc(-c3ccccc3)nc(NCCNc3ccnc4cc(Cl)ccc34)n2)cc1` was tested. Which growth did it give?
A: -79.6% (active)

Q: Which growth does the source give for `Nc1nc(Cl)nc2c1ncn2C1OC(CO)C(O)C1O` (stereo not given) here?
A: 124% (inactive) and 94.5% (inactive)

Q: For `CC(=O)c1c([Si](C)(C)C)c2cc(C#N)ccn2c1C(=O)c1ccc(Br)cc1`, which growth is on record?
A: 79.9% (inactive)

Q: For `O=C1[C@@H]2Cc3c([nH]c4ccccc34)[C@H](c3c(Cl)cccc3Cl)N2C(=O)CN1C1CCN(CC2CCCCC2)CC1`, which growth is on record?
A: 47.8% (inactive)

Q: How did the growth turn out when `O=C1Nc2ccccc2/C1=C\c1cccc(/C=C2/C(=O)Nc3ccccc32)n1` was run?
A: -33.2% (active)

Q: With `N#Cc1c(-c2ccc(C(F)(F)F)cc2)c(F)c(NCCC2CCC(O)C2)n2c1nc1ccccc12` (stereo not given) as the compound, how does the growth read?
A: 64.2% (inactive)

Q: How did the growth turn out when `COc1ccc2c(NCCCCCCCCNc3c4ccccc4nc4cc(OC)ccc34)c3ccccc3nc2c1` was run?
A: -100% (active)

Q: `CC(=O)/C(=C/c1ccc(-c2ccccc2)cc1)C(=O)c1ccccc1` was tested. Which growth did it give?
A: 92.2% (inactive)

Q: With `COc1cccc(C2C(C#N)=C(N)Oc3c2ccc2ccccc32)c1` (stereo not given) as the compound, how does the growth read?
A: 11.6% (inactive)

Q: With `O=C1CC(c2ccc3c(c2)OCO3)c2ncn(-c3ccc(Cl)cc3)c2N1` (stereo not given) as the compound, how does the growth read?
A: 13% (inactive)

Q: Which growth does the source give for `CSc1nsc(N)n1` here?
A: 103% (inactive)

Q: `C/C(=N\NC(=O)CSc1nc2sc3c(c2c(=O)n1-c1ccccc1)CCC(C)C3)c1ccc(Cl)cc1` (stereo not given) was tested. Which growth did it give?
A: -28% (active)

Q: With `CCOC(=O)Nc1ccc2nc(Sc3ccc(Cl)cc3)sc2c1` as the compound, how does the growth read?
A: 0.385% (active)

Q: Which growth does the source give for `Fc1ccc(-c2nc(C(Cl)Cl)nc3cc(-c4ccccc4)nn23)cc1` here?
A: -52.7% (active)

Q: How did the growth turn out when `CCC/C(=N/NC(N)=O)c1ccco1` was run?
A: 102% (inactive)

Q: Which growth does the source give for `C/C(CC(=O)NNc1ccc([N+](=O)[O-])cc1)=N\Nc1ccc([N+](=O)[O-])cc1` here?
A: 97.7% (inactive)

Q: For `Cc1ccc(NC(=O)c2sc3nc(C)c(Br)c(C)c3c2N)cc1`, which growth is on record?
A: 66.6% (inactive)

Q: Which growth does the source give for `COc1ccc(/C=N\Nc2nc(SCCC(C)C)nc(-c3ccc(OC)cc3)c2C#N)cc1` here?
A: 35.9% (inactive)

Q: Which growth does the source give for `Oc1c(Cl)cc(Cl)c2ccc(Cn3cc(-c4cccc(C(F)(F)F)c4)nn3)nc12` here?
A: 56.4% (inactive)

Q: For `N#C/C(=C\c1ccc(-c2cccc(C(F)(F)F)c2)o1)c1ccccc1`, which growth is on record?
A: 23.4% (inactive)

Q: With `COc1cc(N2C(=O)c3nccnc3C2=O)cc(OC)c1OC` as the compound, how does the growth read?
A: 115% (inactive)

Q: Which growth does the source give for `COc1cc2nc(-c3ccc(C(F)(F)F)cc3)cc(OCCCN3CCC(O)CC3)c2cc1OC` here?
A: 44% (inactive)

Q: With `CC(=O)C[n+]1ccccc1Sc1ccc(Cl)cc1` as the compound, how does the growth read?
A: 97.3% (inactive)

Q: Which growth does the source give for `S=c1nn[nH]n1C1CCCCC1` here?
A: 125% (inactive)

Q: `COc1ccc(C2CC(n3ccnc3)c3cc(OC)c(OC)c(OC)c32)cc1O` (stereo not given) was tested. Which growth did it give?
A: 78.6% (inactive)

Q: `Cc1cc(C(O)CN(C)C)cc2c1ccc1cc(C(C)C)ccc12` (stereo not given) was tested. Which growth did it give?
A: -88.6% (active)

Q: `CCN(CC)c1ccc(/C=C2\SC(=O)C(Nc3nnc(-c4cccnc4SCc4ccccc4)o3)C2=O)cc1` (stereo not given) was tested. Which growth did it give?
A: 2.42% (active)

Q: Which growth does the source give for `O=S(=O)(NCCCNc1cc(-c2cn(-c3ccccc3)nc2-c2ccccc2)ccn1)c1ccc(C(F)(F)F)cc1` here?
A: 40.7% (inactive)

Q: `O=C(N/N=C/c1ccc(Br)s1)c1[nH]c2ccc(Br)cc2c1-c1ccccc1` was tested. Which growth did it give?
A: -5.18% (active)

Q: Which growth does the source give for `Oc1ccc(N=Cc2ccc(OCc3ccccc3)cc2)cc1` here?
A: 97.6% (inactive)

Q: For `O=[N+]([O-])c1ccc2c(c1)Cc1cc(I)ccc1-2`, which growth is on record?
A: 105% (inactive)

Q: How did the growth turn out when `CCN1C(=O)N(CC)C2C1NN=c1s/c(=C\c3cccc([N+](=O)[O-])c3)c(=O)n12` (stereo not given) was run?
A: 3.95% (active)

Q: With `Cc1ccc(S(=O)(=O)n2cc(C(=O)C(=O)N3CCOCC3)c3ccccc32)cc1` as the compound, how does the growth read?
A: 90.4% (inactive)

Q: How did the growth turn out when `O=C(/C=C\c1ccccc1)N1c2ccccc2CC1c1c[nH]c2ccccc12` (stereo not given) was run?
A: 80.6% (inactive)

Q: How did the growth turn out when `CCC(=O)Oc1ccc(/C=N/NC(N)=S)nc1` was run?
A: 18.7% (inactive)

Q: For `CC(=O)/C(=C/c1ccc(Cl)cc1)C(=O)c1ccccc1`, which growth is on record?
A: 96.9% (inactive)

Q: How did the growth turn out when `CCOC(=O)C1=C(C)N=c2s/c(=C\c3ccccc3O)c(=O)n2C1c1ccc(OC)c2ccccc12` (stereo not given) was run?
A: -77.6% (active)

Q: For `COC1=C(OC)C(=O)c2ccccc2C1=O`, which growth is on record?
A: -34% (active)

Reference: PubChem BioAssay (NCI)
